# Data from PubChem BioAssay AID1220 (Sanford-Burnham Center for Chemical Genomics, 2008).
# The whole screen tested about 190,000 compounds, of which about 1,300 (0.68%) were called active. No stated cut-off is given here; in the data, active means inhibition above about 50%; inactive means the rest. The entries come from a sample that favours actives as a whole.
# Target: Mannose-6-phosphate isomerase (Homo sapiens) (UniProt P34949)
# Experiment: MPI inhibition at elevated mannose 6-phosphate – biochemical, fluorescence intensity, high mannose 6-phosphate, primary screen (AID 1220)
# Settings: recombinant PMI enzyme, coupled fluorescence intensity; at 20 µM; hits give high values
# Chain of Mannose-6-phosphate isomerase (Homo sapiens) (P34949 whole entry, looked up): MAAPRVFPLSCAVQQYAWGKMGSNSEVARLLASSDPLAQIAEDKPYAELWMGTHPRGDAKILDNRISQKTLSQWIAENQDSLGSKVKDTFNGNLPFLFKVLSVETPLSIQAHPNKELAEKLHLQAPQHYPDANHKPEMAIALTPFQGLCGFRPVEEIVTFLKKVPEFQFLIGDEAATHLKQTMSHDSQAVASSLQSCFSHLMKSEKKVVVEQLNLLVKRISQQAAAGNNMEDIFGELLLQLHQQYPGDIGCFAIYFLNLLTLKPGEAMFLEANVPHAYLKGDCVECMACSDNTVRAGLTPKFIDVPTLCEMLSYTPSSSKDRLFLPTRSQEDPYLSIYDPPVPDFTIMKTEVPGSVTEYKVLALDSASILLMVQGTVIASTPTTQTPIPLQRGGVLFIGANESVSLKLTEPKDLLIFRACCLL
row,SMILES,inhibition
1,CN(C)c1ccc(NC(=O)N2CCOCC2)cc1,63.7% (active)
2,O=C1CNC(=O)/C1=C\c1ccc(O)cc1,-3.7% (inactive)
3,COC(=O)/C=C1\N/C(=N\c2nc(C)cc(C)n2)N(c2ccc(C)cc2)C1=O,-5.3% (inactive)
4,COc1ccc2c(c1)c1ncn(Cc3ccco3)c(=O)c1n2C,0.7% (inactive)
5,CCn1cnc2cc(NCc3nc4ccccc4n3C)ccc21,14.9% (inactive)
6,Nc1ccc(Nc2ccccc2N)cc1,52.9% (active)
7,Oc1ccc2ccccc2c1/C=N/c1nccs1,62% (active)
8,Cc1nc(N)sc1-c1csc(N(C)c2ccc(O)cc2)n1,56.3% (active)
9,Cc1cc(NN)nc(NS(=O)(=O)c2ccccc2)n1,5% (inactive)
10,CC(C)Cn1ccc(=O)n(CC(C)C)c1=O,12% (inactive)
11,N#CC(C#N)=C1C=C2C=C(N3CCOCC3)CCC2CC1 (stereo not drawn),55.3% (active)
12,COC(=O)c1cc(S(=O)(=O)n2nc(C)c(Br)c2C)c(Cl)cc1Cl,-5% (inactive)
13,CC(=O)C1=C(C)OC(N)=C(C#N)C1c1cccc([N+](=O)[O-])c1 (stereo not drawn),56.7% (active)
14,COc1cc(N2CCCC2)c(OC)cc1/C=C(/C#N)c1ccc(F)cc1,54.8% (active)
15,O=C(NC(=S)NCCCN1CCOCC1)c1cccc2ccccc12,1% (inactive)
16,O=C1c2ccccc2-c2onc3ccc(N4CCCC4)c1c23,62.6% (active)
17,CC(/C=C/c1ccccc1)=N/NC(=O)CCC(=O)Nc1ccccc1C,-55.7% (inactive)
18,Clc1ncn(C23CC4CC(CC(C4)C2)C3)n1,-0.3% (inactive)
19,CCN1C(=O)/C(=C/C=C2/Sc3ccc4ccccc4c3N2CCO)SC1=S,-5.4% (inactive)
20,CCOc1cc(CNCc2ccccn2)cc(Cl)c1OC,-0.7% (inactive)
21,C(=N\Nc1nc(N2CCCCCC2)nc(N2CCCCCC2)n1)/c1ccccc1,23.1% (inactive)
22,Cc1nn(-c2ccc(F)cc2F)c2c1-c1nc(N3CCCC3)ncc1CC2,38.1% (inactive)
23,Cc1ccccc1OCCOc1ccccc1C=C(C#N)C#N,16.3% (inactive)

row,SMILES,inhibition
1,CCOc1ccc(S(=O)(=O)N(CC(=O)NC2CCCCC2C)Cc2ccco2)cc1 (stereo not drawn),3.3% (inactive)
2,COc1cc(/C=C2\CC/C(=C\c3cc(OC)c(OC)c(OC)c3)C2=O)cc(OC)c1OC,11.2% (inactive)
3,O=C(Cn1cncn1)N/N=C/c1ccc(Cl)cc1,-5% (inactive)
4,CCC1(CC)C(=O)N=C2c3ccccc3C(=O)N21,-2.6% (inactive)
5,COc1cc(O)c(NC(C)=O)c2nonc12,62.4% (active)
6,Fc1ccccc1NC(=S)NCCc1ccccc1,-7.1% (inactive)
7,N#CC1=C(N)C(C#N)(C#N)C(c2cccnc2)C2CC(c3ccccc3)CC=C12 (stereo not drawn),47.2% (inactive)
8,O=C(O)C1CCC(Cn2c(SCc3cc(=O)n4cc(Br)ccc4n3)nc3ccsc3c2=O)CC1 (stereo not drawn),5.7% (inactive)
9,COC1=C(Nc2ccc(C)cc2)C(=O)c2ccccc2C1=O,-3.1% (inactive)
10,O=C(O)CCNS(=O)(=O)c1ccccc1Br,-4% (inactive)
11,CC1(c2ccccc2Cl)NC(=O)N(CC(=O)NCc2ccco2)C1=O (stereo not drawn),-3% (inactive)
12,Clc1ccc(Cn2cccn2)cn1,10.3% (inactive)
13,NS(=O)(=O)c1ccc(NCc2c(F)cccc2Cl)cc1,4.6% (inactive)
14,COc1ccccc1-c1cc2ccccc2[nH]1,4.7% (inactive)
15,Cc1ccc2nc(SCC(=O)Nc3cccc(S(=O)(=O)N(C)C)c3)[nH]c2c1,10.5% (inactive)
16,O=c1[nH]c2ccccc2n2cnnc12,-5.9% (inactive)
17,Cc1ccc2oc(=O)c(/C=C(\O)CC(C)C)nc2c1,10.4% (inactive)
18,O=Cc1cc2ccccc2nc1SCCCF,4.2% (inactive)
19,Cc1ccc(-c2nnn(CC(=O)N(CC3CCCO3)C(C(=O)NCC3CCCO3)c3ccc(F)cc3)n2)o1 (stereo not drawn),2.7% (inactive)
20,N#CCC1c2ccccc2CCN1C(=O)Nc1cccc(Cl)c1 (stereo not drawn),15.2% (inactive)
21,O=C1CCCC2=C1C(c1cccc(O)c1)c1c(ccc3ncccc13)N2 (stereo not drawn),35.4% (inactive)
22,COc1cc2c(cc1OC)CN(C1CC(=O)N(c3c(C)cccc3C)C1=O)CC2 (stereo not drawn),2.1% (inactive)
23,C/C=C/CSc1nc2c(c(=O)[nH]c(=O)n2C)n1Cc1ccc(C)cc1,14% (inactive)

row,SMILES,inhibition
1,CCOc1cc(NC(=S)NCC2CCCO2)c(OCC)cc1NC(=O)C1CC1 (stereo not drawn),5.5% (inactive)
2,COc1cc(/C=N\NC(=O)C2C(=O)NCC2c2ccccc2)cc(OC)c1O (stereo not drawn),50.9% (active)
3,O=C(O)c1cccc(N2C(=O)c3cccc(Oc4ccc(Cl)cc4)c3C2=O)c1,-8.6% (inactive)
4,Cc1ccc(N=Cc2cc(Cc3ccccc3Cl)cc([N+](=O)[O-])c2O)c(O)c1,56.5% (active)
5,CC1CC2(CCCCC2)Nc2c1ccc1ccccc21 (stereo not drawn),-36.7% (inactive)
6,Oc1ccc2ccccc2c1/C=N/c1nc2c(s1)CCCC2,46.1% (inactive)
7,CCc1ccc(C=NC23CN4CN(CN(C4)C2)C3)s1,2% (inactive)
8,CCOC(=O)Cc1csc(SCC(=O)NC(C)C23CC4CC(CC(C4)C2)C3)n1 (stereo not drawn),51% (active)
9,COC(=O)c1ccc(Sc2ccc(C)cc2)c(N)c1,9.7% (inactive)
10,O=C(Nc1ccc2nc(-c3ccccn3)c(-c3ccccn3)nc2c1)N1CCOCC1,62.6% (active)
11,CC(C)Cc1nc2oc3c(N4CCN(CCO)CC4)ncnc3c2c2c1CCCC2,2% (inactive)
12,CC(C)c1ccc(CN(C)CC(O)c2ccccc2)cc1 (stereo not drawn),-2.2% (inactive)
13,Cc1noc(C)c1S(=O)(=O)N1CCC(C(=O)NCCCN2CC(C)CC(C)C2)CC1 (stereo not drawn),54.6% (active)
14,Cc1ccc(/C=N\NC(=O)C2COc3cc4ccccc4cc3O2)o1 (stereo not drawn),0.7% (inactive)
15,c1ccc(-n2cccc2CNC2CCCCC2)cc1,-4.6% (inactive)
16,Fc1ccc(NCc2cccnc2)cc1,-2% (inactive)
17,Cc1cc([N+](=O)[O-])cc2c1NC(=O)C2(O)N1CCOCC1 (stereo not drawn),16.7% (inactive)
18,CCOC(=O)c1cc2c(ccn2C)n1Cc1ccc(Cl)cc1,52.4% (active)
19,CCc1ccccc1N1CSC2=C(C#N)C(c3ccccc3F)CC(=O)N2C1 (stereo not drawn),-5.1% (inactive)
20,CC1CCC/C(=C\Nc2ccc(C(=O)O)cc2)C1=O (stereo not drawn),25.7% (inactive)
21,S=c1[nH]ncc2ccccc12,-67.9% (inactive)
22,CC(=O)Nc1cc(N=Cc2ccc(O)cc2O)c(Cl)cc1Cl,44.8% (inactive)
